Screening data as filed in PubChem BioAssay.
Rows were chosen to be rich in hits. Some 19% of all compounds tested hit in one or more screens of this group.
DT40 TDP1 CPT: qHTS for Inhibitors of human tyrosyl-DNA phosphodiesterase 1 (TDP1): qHTS in cells in presence of CPT | chicken DT40 Tdp1-/-;hTDP1 cells + 20 nM CPT, ATP luminescence, 48 h | Potency, µM (highest dose often 46.2 µM), usual class: inhibitors | actives 12% (n = 420,000); further: nearly all actives have a fitted effect of over 55% in size
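Cell growth measured by CellTiter-Glo luminescence after a minimum 48 h, 37 C compound exposure with 20 nM CPT in Tdp1-knockout DT40 cells stably expressing hTDP1, seeded 400/well; qHTS titration format.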
TDP1 block: qHTS Assay for Inhibitors of Tyrosyl-DNA Phosphodiesterase (TDP1). recombinant TDP1, AlphaScreen DNA substrate cleavage. Potency, µM (doses to about 130 µM), usual class: inhibitors. actives 0.28% (n = 350,000). AID 485290, 2010; further: nearly all actives have a fitted effect of over 40% in size
Target sequence (Q9NUW8 whole entry, looked up): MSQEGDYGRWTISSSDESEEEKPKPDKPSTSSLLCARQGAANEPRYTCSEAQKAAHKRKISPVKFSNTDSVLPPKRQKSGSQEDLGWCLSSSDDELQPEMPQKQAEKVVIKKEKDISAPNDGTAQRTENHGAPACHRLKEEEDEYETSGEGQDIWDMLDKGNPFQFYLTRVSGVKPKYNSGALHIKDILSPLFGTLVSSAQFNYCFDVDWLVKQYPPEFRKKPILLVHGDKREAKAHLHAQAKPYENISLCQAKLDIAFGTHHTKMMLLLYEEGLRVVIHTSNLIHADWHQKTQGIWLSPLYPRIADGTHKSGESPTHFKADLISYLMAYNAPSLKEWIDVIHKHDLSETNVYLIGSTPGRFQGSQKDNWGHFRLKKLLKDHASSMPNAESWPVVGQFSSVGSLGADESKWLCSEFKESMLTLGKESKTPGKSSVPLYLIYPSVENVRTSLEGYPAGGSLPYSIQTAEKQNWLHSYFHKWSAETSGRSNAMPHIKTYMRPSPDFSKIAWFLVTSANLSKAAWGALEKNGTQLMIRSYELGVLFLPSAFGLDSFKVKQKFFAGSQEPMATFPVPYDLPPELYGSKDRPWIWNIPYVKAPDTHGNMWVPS
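Tdp1 1 nM final; 15 min RT w/ cpd; substrate 15 nM, 5 min; beads 10 ug/ml, 10 min; AlphaScreen read. Neg ctrl: no enzyme.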
Gal4-VP16 FLuc: VP16 counterscreen qHTS for inhibitors of ROR gamma transcriptional activity; Drosophila S2 Gal4-VP16 UAS-luciferase, luminescence, 20 h; Potency, µM (highest dose often 53.6 µM), hits mostly inhibitors; actives 3.5% (n = 310,000);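 further: Gal4-VP16 expression switched on by copper sulfate through the metallothionein promoter; nearly all actives have a fitted effect of over 50% in size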
TDP1 cell noCPT: qHTS for Inhibitors of human tyrosyl-DNA phosphodiesterase 1 (TDP1): qHTS in cells in absence of CPT; Potency, µM (series often up to 46.2 µM), hits mostly inhibitors; AID 686978, 2013; actives 15% (n = 420,000); DT40 Tdp1-/- hTDP1 cells, no CPT, ATP luminescence, 48 h; further: nearly all actives have a fitted effect of over 55% in size
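A cellular qHTS used chicken DT40 cells lacking endogenous Tdp1 but carrying stably transfected human TDP1. Compounds were applied without camptothecin, and cell growth kinetics were judged by ATP-dependent luminescence after ≥48 hr.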
RORgamma inh: qHTS for inhibitors of ROR gamma transcriptional activity; Drosophila S2 Gal4-RORgamma UAS-luciferase reporter, 20 h; Potency, µM (highest dose often 53.6 µM), most hits filed as inhibitors; Nuclear receptor ROR-gamma (Mus musculus), P51450; actives 5.4% (n = 310,000); AID 2551, 2010; further: nearly all actives have a fitted effect of over 60% in size
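In this cell-based reporter format, copper sulfate (700 uM final) drives Gal4–ROR gamma fusion expression from a metallothionein promoter in Drosophila Schneider cells; compounds preincubated 1 hr, reporter read after 20 hr at ambient temperature.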
Hits are given with their value; - = inactive; ? = inconclusive; . = not tested or not shown; ! = not active in a repeat; [ ] = remark or other dose. The call rests on the fitted dose curve; in most records, active means well fitted curve in the direction sought with a large enough effect; inconclusive means small, poorly fitted or top-dose-only effect, or another doubt; inactive means no such curve, though single readings can be large; an effect the other way counts as inactive or inconclusive.

SMILES	DT40 TDP1 CPT	TDP1 block	Gal4-VP16 FLuc	TDP1 cell noCPT	RORgamma inh
CCc1ccc(N(C(=O)CCC(=O)Nc2cc(C)on2)C(C(=O)NC(C)(C)C)c2ccc(OC)cc2)cc1 (configuration not stated)	?	-	-	21µM	-
Cc1ccc(NC(=O)Nc2ccc(F)c(Cl)c2)cc1	?	-	-	23µM	-
C/C(=N\NC(N)=O)C1CC(Cc2ccccc2)C(=O)O1 (configuration not stated)	-	-	-	-	-
CN(C)c1nc(N)nc(-c2ccco2)n1	-	-	-	-	-
Cc1cc(C)c(N2CCN(S(=O)(=O)N3CCCCCC3)CC2)c(C)c1	?	-	-	18µM	-
CCOC(=O)CSc1nnc(-c2ccoc2C)n1-c1ccc(OCC)cc1	-	-	-	-	-
CCOc1ccccc1NC(=O)CSc1nc(=O)n(Cc2ccccn2)c2c1CCC2	-	-	.	-	.
CC(C)COC(=O)COc1cc(Cl)c(Cl)cc1Cl	.	50µM	-	.	-
CCOc1ccccc1N(C(=O)c1snc(C(N)=O)c1N)C(C(=O)NCc1ccccc1)c1ccc(O)cc1 (configuration not stated)	23µM	-	-	?	-
CCO[C@@H]1OC(C(=O)NCc2ccccc2)=C[C@H](c2ccc(Br)cc2)[C@H]1CCCO	23.1µM	-	-	?	-
CCCNC(=O)c1ccc2c(c1)nc(C)n2-c1cccc(C)c1	16.4µM!	-	-	?	-
O=C(COC(=O)c1cccc(S(=O)(=O)N2CCCC2)c1)c1ccc(F)cc1	-	.	.	-	.
CCOC(=O)CC(=O)CSc1nc(C)nc2c1oc1ccccc12	-	-	-	-	-
CCS(=O)(=O)N1CCN(Cc2c[nH]c3ccccc23)CC1	?	?	-	-	-
COc1ccc(Nc2nc3cc(Cl)c(Cl)cc3n3cnnc23)cc1Cl	?	-	.	13µM	.
CCOC(=O)C1(Cc2cccc(OC)c2)CCN(Cc2ccccc2OC)CC1	-	-	-	?	-
CCOC(=O)C1=CCC(c2ccc(N(CC)CC)cc2)N(S(=O)(=O)c2ccc(C)cc2)C1c1ccc([N+](=O)[O-])cc1 (configuration not stated)	7.3µM	.	.	6.5µM	.
COc1ccc(OC)c(-c2cc(C(=O)N3CCN(c4ccccc4)CC3)no2)c1	?	-	-	21µM	-
O=C(C[n+]1ccccc1)N/N=C/c1cc(Br)ccc1F	-	-	.	-	.
CCOc1nc(C#N)nc(N2CCCCC2)n1	21µM	-	-	15µM	-
Cc1cc(C)c(C#N)c(SCC(=O)C(C)(C)C)n1	-	-	-	-	?
CN(C(=O)c1ccc(NC(=O)C2CCCN(C(=O)OC(C)(C)C)C2)cc1)C1CCCC1 (configuration not stated)	?	-	.	?	.
NC(=O)NCCN1CCN(c2ncc(C(F)(F)F)cc2Cl)CC1	-	-	-	-	-
O=C1CSC(=NC2CCCCC2)N1	23.1µM	-	?	18.4µM	?
COC(=O)/C=C/c1cccc([C@H]2[C@@H]3C=CC[C@@H](C)[C@@H]3C(=O)N2Cc2ccccc2)c1	23.1µM	-	-	16.4µM	-
SMILES	DT40 TDP1 CPT	TDP1 block	Gal4-VP16 FLuc	TDP1 cell noCPT	RORgamma inh
Cc1ccc(/C=C/c2onc(C)c2S(=O)(=O)N2CCC(C(=O)N3CCC(N(C)C(C)C)CC3)CC2)cc1	5.17µM	-	.	6.51µM	.
COc1ccc(-c2cc(NC(C)=O)c3ncc(-c4ccc(OC)c(OC)c4)n3c2)cc1OC	18µM	.	.	15µM	.
CC(C)C[C@H]1CN(CCCC[C@H]2CNC(=O)C(=O)N2CCC2CCCCC2)C(=O)C(=O)N1CC1CCCCC1	16.4µM	.	.	18.4µM	.
CC(C)NC(=O)CN1C(=O)c2ccccc2S1(=O)=O	-	-	-	?	-
CCN(C(=O)c1cc(Cl)ccc1OC)C1CCCCC1	?	-	-	23µM	-
CCc1cccc(C)c1NC(=S)N(CCN(C)C)Cc1cccs1	?	-	-[10 µM]	?	11µM
COc1ccc(C2(C(=O)Nc3ccc(C)c(C)c3)CCOCC2)cc1	-	-	-	-	-
